According to PubChem BioAssay (NCI):
This is part of a sample that, as a whole, favours compounds with a hit. Of some 83,000 tested, about 20% had one in any assay.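 Single-dose data. Exposure time 48 hours. Values below 10 considered active.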 Values without a mark were called inactive. Calls of active or inactive are those of the source.

How the values were obtained:
Assay in all cases: NCI-60 one-dose screen, 48 h (100 = growth as untreated, 0 = no growth, -100 = all killed)
Details in all cases: 10 µM
[1] = tested on: HCT-15 colon
[2] = tested on: HT29 colon
[3] = tested on: SNB-75 CNS
[4] = tested on: SNB-19 CNS
[5] = tested on: U251 CNS
[6] = tested on: PC-3 prostate
[7] = tested on: SK-MEL-5 melanoma
[8] = tested on: UACC-62 melanoma
[9] = tested on: LOX IMVI melanoma
[10] = tested on: SK-MEL-28 melanoma
[11] = tested on: SK-MEL-2 melanoma
[12] = tested on: SN12C renal
[13] = tested on: UO-31 renal
[14] = tested on: TK-10 renal
[15] = tested on: ACHN renal
[16] = tested on: CAKI-1 renal
[17] = tested on: A498 renal
[18] = tested on: EKVX NSCLC
[19] = tested on: CCRF-CEM leukemia
[20] = tested on: MOLT-4 leukemia

Row | Structure (SMILES) | growth [1] | growth [2] | growth [3] | growth [4] | growth [5] | growth [6] | growth [7] | growth [8] | growth [9] | growth [10] | growth [11] | growth [12] | growth [13] | growth [14] [%] | growth [15] | growth [16] | growth [17] | growth [18] | growth [19] | growth [20]
1 | COc1ccc2[nH]c(O)c(N=NC(=O)COc3ccc(NC(=O)Nc4ccc(Cl)cc4)cc3)c2c1 | 99.5% | 8.21% (active) | 42.8% | 3.67% (active) | -87.2% (active) | 18% | 32.2% | -30.2% (active) | -59.7% (active) | -72.3% (active) | -8.16% (active) | 15.9% | 90.3% | 106 | 100% | 99.7% | 135% |  |  | 
2 | COC[C@@H](CC(C)C)N=C1NC(=O)/C(=C/c2ccc3ncoc3c2)N1 | 1.92% (active) | 8.17% (active) | -9.28% (active) | 17.5% | 16.4% | 42.4% | 3.83% (active) | -27.3% (active) | 6.76% (active) | 0.832% (active) |  | 15.1% | -8.68% (active) | 36.5 | 7.63% (active) | 6.77% (active) | -9.51% (active) | 18% | 15.2% | 11.3%
3 | O=C1c2ccccc2C(=O)c2c1c(C(=O)c1ccc(Cl)cc1)n1c2ccc2c3ccccc3ccc21 | 103% | 109% | 86.7% | 96.1% | 110% | 94.8% | 99.9% | 96.9% | 90.2% | 108% | 107% | 103% | 69.8% | 108 | 82.1% | 92.5% | 144% |  | 102% | 107%
4 | CN(C)c1cccc2c(S(=O)(=O)Nc3cccc(-c4csc(NC(=O)CCCCCN5CCN(c6cc7c(cc6F)C(=O)N(C6CCC(=O)NC6=O)C7=O)CC5)n4)c3)cccc12 (stereo not drawn) | 77.9% | 92.3% | 60.5% | 92.8% | 94.4% | 78.5% | 60.2% | 83.1% | 91.8% | 104% |  | 85.8% | 70% | 97.4 | 97.8% | 79.4% | 95.7% | 80.8% | 66.3% | 
5 | CN1C(=O)N(C)C2SC(N/N=C/c3ccc(F)cc3)=NC21 (stereo not drawn) | 26.1% | 16.2% | 23.7% | 43.1% | 35.4% | 66.2% | 26.8% | 18.4% | 40% | 63.5% | 26.5% |  | 47.7% | 72.4 | 60.1% | 46.3% |  | 77.2% | 40.3% | 45.4%
6 | Nc1nc(-c2ccccc2)cc(-c2cc3ccccc3nc2Cl)n1 | 55.9% | 102% | 71.4% | 73.4% | 63.4% | 76.9% | 92.9% | 83.3% | 45% | 103% | 97.1% |  |  | 111 | 89.1% | 80.1% | 108% | 80.1% | 1.2% (active) | 59.2%
7 | O=c1cc(-c2ccccc2)oc2cc(OCCCNCc3ccccc3)cc(O)c12 | -67.1% (active) | -59.7% (active) | 23.9% | 48.2% | -79.8% (active) | -0.767% (active) | -99.6% (active) | -55.7% (active) | -97.8% (active) | -88.8% (active) | -81.4% (active) |  | -9.86% (active) |  | 3.03% (active) | -24% (active) | -14.5% (active) | 8.87% (active) | 10.1% | -13% (active)
8 | Brc1ccc(/C=N/Nc2ncnc3sc4c(c23)CCN(Cc2ccccc2)C4)cc1 | 58.3% | 4.77% (active) | -7.37% (active) | 99.9% | 61.1% | 61.6% | 94.8% | 90.3% | 46.9% | 41.9% | 112% | 64.4% | 73.9% | 125 | 56.5% | 70% | 117% |  | 22.5% | 46.2%
9 | CN1CCN(Cc2ccc(C(=O)Nc3cccc(Nc4ccc5cc(O)ccc5n4)c3)cc2C(F)(F)F)CC1 | -81% (active) | -49.4% (active) | -11.4% (active) | -54% (active) | -65% (active) | -22.9% (active) | -99.7% (active) | -90.1% (active) | -93.5% (active) | -91.9% (active) |  | -64% (active) | -36.8% (active) | 24 | -56.8% (active) | -28% (active) | 148% | -40.7% (active) | -37.1% (active) | -41.1% (active)
10 | COc1cccc(-c2nn(-c3ccccc3)cc2-c2ccnc(NCCCNC(=O)Nc3ccc(F)cc3)c2)c1 | -16.3% (active) | -7.83% (active) | 0.286% (active) | 6% (active) | 8.94% (active) | 3.99% (active) | -71% (active) | 11.4% | 3.45% (active) | -3.54% (active) | -40.6% (active) |  | 17.7% |  | 20.6% | 19.2% | 58% | 20.7% | -26.7% (active) | 
11 | COc1ccc2nc(Cl)c(-c3cc(-c4ccccc4)nc(=S)[nH]3)cc2c1 | 46.4% | 43.7% | 41.5% | 83.6% | 87.2% | 67.3% | 6.49% (active) | 23.2% | 60.3% | 50% | 9.29% (active) | 75.6% |  | 129 | 51.3% | 56.9% | 87.7% |  | 64.5% | 23.8%
12 | COc1ccc(NC(=O)Cn2c(/C=C/c3ccc(N(C)C)cc3)nc3ccccc3c2=O)cc1 | 57% | 44.7% | 84.1% | 70.7% | 23% | 64.5% | 30.7% | 40.9% | 13.8% | 45.6% |  | 24% | 2.65% (active) | 62.8 | -2.17% (active) | 18.9% | 56.5% | 71.2% | 90.9% | 85.3%
13 | C#CCNC(=O)[C@]12CCC(C)(C)C[C@H]1C1=CC[C@@H]3[C@@](C)(CCC#N)[C@H](C(=C)C)CC[C@@]3(C)[C@]1(C)CC2 | 33.2% | 48.9% | 82.5% | 64.3% | 54.6% | 26.3% | 42.7% | 52.1% | -53.1% (active) | 74.6% | 57.2% | 68.7% | 36.6% | 71.5 | 60.2% | 40.3% | 129% |  |  | 
14 | CCN1CCN(c2ccc(NC(=O)Nc3ccc(-c4cc(C(=O)NC)c5ncccc5n4)cc3)cc2C(F)(F)F)CC1 | -100% (active) | -100% (active) | -95% (active) | -100% (active) | -96.3% (active) | -77.9% (active) | -100% (active) | -99% (active) | -100% (active) | -100% (active) | -72.8% (active) |  | -100% (active) |  | -100% (active) | -100% (active) | -98.4% (active) | -100% (active) | -52.5% (active) | 
15 | Cc1ccc(NC(=O)NCn2c(=O)[nH]c3ccccc3c2=O)cc1 | 92.1% | 109% | 29% | 52.6% | 61.5% | 84.1% | 85.1% | 60.9% | 83.7% | 94.5% | 93.1% | 68.6% | 44.5% |  | 35% | 61.4% | 90.4% |  | 97.5% | 
16 | COc1ccc(/C(CSc2nnc(-c3c[nH]c4ccccc34)n2-c2ccccc2)=N/O)cc1 | 15.3% | 32% | 63.3% | 40.3% | 39.4% | 23.1% | -10.2% (active) | 31.4% | -78.2% (active) | 37.4% | 5.87% (active) | 45.8% | 18.2% | 42.7 | 22.3% | 20.1% | 69.8% |  | 16.5% | 16.7%
17 | CN1C(=O)N(C)C2SC(N/N=C/c3ccccc3)=NC21 (stereo not drawn) | 30.1% | 38.5% | 60.7% | 74.6% | 60.4% | 84.7% | 68.4% | 42.5% | 63.4% | 75.5% | 73.3% | 81.5% | 65.4% | 87.4 | 96.3% | 72.5% | 81.7% |  | 78.4% | 54.9%
